Results filed as inconclusive are left out. Active and inactive are the calls of the source. Calls come from the whole dose curve; as a rule, active = well fitted curve in the direction sought with a large enough effect; inconclusive = small, poorly fitted or top-dose-only effect, or another doubt; inactive = no such curve, though single readings can be large; an effect the other way counts as inactive or inconclusive.
Columns and labels:
[1] = molecular target: Cellular tumor antigen p53 (Homo sapiens) (UniProt P04637); assay: Primary qHTS for small molecule compounds that upregulate eGFP-tagged delta133p53alpha (in N-terminal) cells. (AID 2060322); settings: NCI-H358 eGFP-delta133p53alpha fluorescence, 24 h; activation: hits give high values;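 note: series mostly up to about 56 µM; 0% = DMSO vehicle and 100% = reference activator; nearly all actives have a fitted effect of over 75% in size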
Summary of the method: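 NCI-H358 cells pre-induced 24 h with 10 ng/ml doxycycline to express N-terminal eGFP-delta133p53alpha, then dosed 24 h at 37C without doxycycline; fixed, Hoechst-stained, GFP intensity by laser scanning cytometry, normalized to DMSO (0%) and 57.5 uM 5-azacytidine (100%).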

[2] = molecular target: Aldehyde dehydrogenase, mitochondrial (Homo sapiens) (UniProt P05091); assay: qHTS for Inhibitors of the Aldehyde Dehydrogenase Family (ALDH2) Primary screen (AID 2061308);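 note: plate controls were vehicle for no effect and reference inhibitor for full effect; nearly all actives have a fitted effect of over 55% in size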
[3] = molecular target: Retinaldehyde dehydrogenase 3 (Homo sapiens) (UniProt P47895); assay: qHTS for Inhibitors of the Aldehyde Dehydrogenase Family (ALDH1A3) Primary screen (AID 2061315);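 note: plate controls were DMSO vehicle for no effect and reference inhibitor for full effect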

Cellular tumor antigen p53 (Homo sapiens), sequence (P04637 whole entry, looked up): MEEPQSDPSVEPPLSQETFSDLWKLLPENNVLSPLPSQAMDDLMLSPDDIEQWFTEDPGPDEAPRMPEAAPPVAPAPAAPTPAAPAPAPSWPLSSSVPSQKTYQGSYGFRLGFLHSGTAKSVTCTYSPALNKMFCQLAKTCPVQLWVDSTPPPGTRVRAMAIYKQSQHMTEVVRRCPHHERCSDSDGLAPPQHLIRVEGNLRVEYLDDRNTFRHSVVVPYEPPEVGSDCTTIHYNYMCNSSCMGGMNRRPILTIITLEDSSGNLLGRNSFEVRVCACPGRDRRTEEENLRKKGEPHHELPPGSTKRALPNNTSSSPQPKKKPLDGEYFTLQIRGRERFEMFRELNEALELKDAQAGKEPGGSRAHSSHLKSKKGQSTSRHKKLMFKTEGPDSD

CC1(C)CC[C@@]2(C(=O)O[C@@H]3O[C@H](CO)[C@@H](O)[C@H](O)[C@H]3O)C(C1)C1=CCC3[C@@]4(C)CC[C@@H](O[C@@H]5O[C@H](C(=O)O)[C@@H](O[C@@H]6OC[C@@H](O)[C@H](O)[C@H]6O)[C@H](O[C@@H]6OC[C@](O)(CO)[C@H]6O)[C@H]5O)C(C)(C)C4CC[C@@]3(C)[C@]1(C)C[C@H]2O (stereo partly specified)
inactive: activation [1] -19.8% | Potency [2] | Potency [3]

CC1OC(=O)C[C@@H]2C(C(=O)O)=CO[C@@H](O[C@H]3O[C@H](CO)[C@@H](O)[C@H](O)[C@H]3O)[C@H]12 (stereo partly specified)
inactive: activation [1] -23.2% | Potency [2] | Potency [3]

C[C@@H]1O[C@@H](OC[C@H]2O[C@@H](OCCc3ccccc3)[C@H](O)[C@@H](O)[C@@H]2O)[C@H](O)[C@H](O)[C@H]1O
inactive: activation [1] -8.4% | Potency [2] | Potency [3]

O=C(c1ccc(Cl)cc1)N1CCN(c2ccnc3cc(Cl)ccc23)CC1
inactive: activation [1] -3% | Potency [2] | Potency [3]

CO[C@@H]1CC[C@H](OC[C@]2(COC(=O)c3ccc(C)[nH]3)[C@H](OC(C)=O)CC[C@@]3(C)[C@@H]4CC=C(C)[C@@H](C5=C(O)C(=O)OC5O)[C@]4(C)CC[C@@H]32)O[C@H]1C (stereo partly specified)
inactive: activation [1] 0% | Potency [2] | Potency [3]

CC(=O)OCC1=C[C@H](O)[C@@H]2C(C(=O)O)=CO[C@@H](O[C@@H]3O[C@H](CO)[C@@H](O)[C@H](O)[C@H]3O)[C@H]12
inactive: activation [1] 0.763% | Potency [2] | Potency [3]

CC1CCC2C(C)(C)C(O)C(O)CC2(C)C12Cc1c(O)cc(CO)c(C=O)c1O2 (stereo unspecified)
inactive: activation [1] 0.763% | Potency [2] | Potency [3]

— PubChem BioAssay (NCATS)
